# This is a sample that favours compounds with a hit; in the whole collection about 6.5% have one here.
# Marburg entry inh = inhibitors of Marburg virus binding or cell entry. Marburg virus pseudotyped entry inhibition, cell reporter. Potency, µM (highest dose often 37.8 µM), inactives show at the highest dose activity change, negative = inhibition, usual class: inhibitors. 300,000 compounds, 1.8% hits. AID 540276; calls by dose curve; tested in HEK293 cells; further: potency means the concentration at half of the fitted maximal effect
# HCMV antiviral = inhibitors of human cytomegalovirus; HFF cells, HCMV-luciferase reporter, 72 h; stronger effect = lower value; activity change, negative = inhibition, % at 57.5 µM; 410,000 compounds, 4.5% hits; in the data active means activity change below about -60%; inconclusive means no clear call, values can overlap the other calls; inactive means above about -39%
#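 Steps: HFFs plated, 16 h 37C; compounds added; HCMV-luciferase added to MOI 1 PFU/cell; 72 h 37C; OneGlo reagent, 5 min room temperature; luminescence read, normalized to controls.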
# Lassa entry inh = inhibitors of Lassa virus binding or cell entry | Lassa virus pseudotype entry inhibition, cell reporter | Potency, µM (highest dose often 37.9 µM), for the others: top-dose activity change, negative = inhibition, actives largely listed as inhibitors | 300,000 compounds, 1.2% hits; calls by dose curve; tested in HEK293 cells; further: potency means the concentration at half of the fitted maximal effect; nearly all actives have a fitted effect of over 50% in size
# FMDV antiviral = foot and mouth disease virus antiviral activity; FMDV antiviral cell-based qHTS; Potency, µM (doses to about 57.9 µM), inactives show top-dose activity change, negative = inhibition, hits mostly inhibitors; 410,000 compounds, 1.2% hits; AID 1159524; calls by dose curve; tested in HEK293T cells; further: read-out not given here; potency means the concentration at half of the fitted maximal effect; nearly all actives have a fitted effect of over 45% in size
# Vaccinia mCherry = inhibitors of vaccinia virus infection (mCherry reporter signal); Vaccinia virus mCherry reporter infection, fluorescence; Potency, µM (top dose mostly 36.5 µM), for inactives: at the top dose activity change, negative = inhibition, most hits filed as inhibitors; 310,000 compounds, 0.63% hits; AID 720579; calls by dose curve; tested in A549 cells; further: potency means the concentration at half of the fitted maximal effect; nearly all actives have a fitted effect of over 35% in size
# Vaccinia Venus = vaccinia inhibition (Venus reporter) | Vaccinia virus Venus reporter expression, fluorescence | AID 720580 | Potency, µM (highest dose often 36.5 µM), for inactives: at the top dose activity change, negative = inhibition, usual class: inhibitors | 330,000 compounds, 0.46% hits; calls by dose curve; tested in A549 cells; further: potency means the concentration at half of the fitted maximal effect; nearly all actives have a fitted effect of over 30% in size
# The depositor's hits bear a star; i = inactive; ? = inconclusive; · = not tested or not shown; [ ] = remark or other dose. On the % scale 0 is the no-effect control and ±100 the full control effect.
SMILES,Marburg entry inh,HCMV antiviral,Lassa entry inh,FMDV antiviral,Vaccinia mCherry,Vaccinia Venus
COc1ccc(-n2c(-c3ccc(Br)cc3)c[n+]3c2CCCCC3)cc1,?,-87.3*,?,-19.5%,-11.1%,-16.7%
COC(=O)Cc1[nH]n(-c2ccccc2)c(=O)c1C(C)=Nc1ccccc1,18.3%[46.1 µM],?,18.8%,56.9%,-6.6%,-2.0%
CC1(C)CC(NC(=O)c2cc(S(=O)(=O)N3CCOCC3)ccc2Cl)CC(C)(C)N1,·,25.4,·,-18.9%,·,·
O=C(Nc1cc(S(=O)(=O)N2CCOCC2)ccc1N1CCCC1)c1ccc2c(c1)S(=O)(=O)c1ccccc1C2=O,-11.9%[46.1 µM],4.5,-11.4%,?,-9.1%,7.3%
Cc1ccc(NC(=O)c2nc(S(=O)(=O)Cc3ccccc3)ncc2Cl)cc1,?,-97.8*,-16.8%,28.2µM*,-23.4%,?
CNC(=O)Nc1ccc2snnc2c1,·,7.6,·,-0.1%,i,-8.5%
FC(F)(F)c1cccc(N2CCN(c3ncnc4c3nc3n4CCCC3)CC2)c1,·,-72.9*,-0.9%[46.1 µM],20µM*,-27.7%[7.34 µM],-23.1%[7.34 µM]
O=[N+]([O-])c1ccc(Cl)c([N+](=O)[O-])c1,·,-73.9*,·,?,?,-15.0%
COc1ccc(C(=O)N2CCN(S(=O)(=O)c3ccc4c(c3)OCCO4)CC2)cc1OC,·,3.0,·,-24.2%,·,·
O=C(O)c1cccc(C(=O)Nc2cccc(NC(=O)C3CCCO3)c2)c1 (centres undefined),11.2µM*,13.6,10µM*,?,i,-14.7%
CCOC(=O)C1CCCN(C(=S)Nc2ccc(OC)cc2)C1 (centres undefined),·,-67.0*,·,-0.9%,·,·
Cc1ccc(C)c(C(O)c2ncc(-c3ccc(F)cc3)[nH]2)c1 (centres undefined),·,-21.9,·,10.7%,-18.7%,-2.5%
CC(C)C(=O)Nc1ccc(NC(=O)c2ccccn2)cn1,11.2µM*,30.3,?,-57.8%,-8.8%,-8.1%
CC1CCCC(=O)CCC/C=C/c2cc(O)cc(O)c2C(=O)O1 (centres undefined),·,·,·,-21.0%,-16.2%,-17.0%
COc1c2ccccc2c(OC)c2ccccc12,3.9%[46.1 µM],-63.8*,15.2%[46.1 µM],25.8%,-17.0%,-8.3%
CC[C@]12c3[nH]c4cc(-c5ccco5)ccc4c3CCN1C(=O)[C@@H](CC(=O)NCc1ccco1)C[C@@H]2C(=O)N1CCN(C(=O)c2ccco2)CC1,·,-18.8,·,-11.7%,-18.1%,?
O=S(=O)(c1ccccc1F)N1CCC(Oc2ccc(-n3cnnn3)cc2)CC1,-20.4%[46.1 µM],-61.7*,?,-6.3%,-23.2%,?
COc1ccc(-c2nc3ccc(Br)cn3c2Cc2ccccc2)cc1OC,·,-65.1*,·,-3.2%,i,-13.8%
CC[C@]1(c2cccc(C)c2)C(=O)N(C(=O)OC)N1C(=O)OC,·,83.9,·,?,11.2µM*,?
CC(=O)c1ccc(NC(=O)Nc2ccc([N+](=O)[O-])cc2)cc1,?,2.2,7.2%,-1.8%,-14.4%,0.5%
Cn1c(-c2ccccc2)c(C(=O)CCl)c2ccccc21,?,-100.6*,-27.0%,10µM*,-27.5%,-22.0%
NS(=O)(=O)c1cccc(NC(=O)CSc2nn(-c3ccccc3)c(=S)s2)c1,?,-19.7,?,?,?,?
Cn1cc([N+](=O)[O-])c(C(=O)Nc2ccc(-c3nc4ccccc4[nH]3)cc2)n1,?,-72.9*,3.6%,42.5%,?,?
Cn1cc([N+](=O)[O-])c(C(=O)Nc2ccc3nc(-c4ccccc4)[nH]c3c2)n1,?,-83.2*,5.0%,16.6%,?,?
O=C(Cc1ccc(F)cc1)N1CCN=C1SCc1ccc([N+](=O)[O-])cc1,?,-68.2*,-16.7%,-19.5%,-24.5%,-18.3%
SMILES,Marburg entry inh,HCMV antiviral,Lassa entry inh,FMDV antiviral,Vaccinia mCherry,Vaccinia Venus
CCc1c(C)sc(NC(=O)CN2CCN(C(=O)c3ccco3)CC2)c1C(=O)OC,?,-14.7,3.55µM*,?,-7.7%,-17.7%
COc1ccc(CNC(=O)c2ccc(N3CCCC3)c(NC(=O)NCc3ccc(F)cc3)c2)cc1,·,6.5,1.8%[46.1 µM],8.6%,-10.5%,-17.4%
COC(=O)c1onc(-c2ccccc2)c1C(=O)OC,9.7%,2.7,6.6%,-9.9%,·,3.3%
Cc1cc(C(=O)CN2C(=O)c3ccccc3S2(=O)=O)c(C)n1CC1CCCO1 (centres undefined),0.58µM*,-100.1*,0.461µM*,0.282µM*,-5.6%,-6.5%
OCCC#Cc1ccc(F)c(-c2noc3ccccc23)c1,·,-10.0,·,·,·,·
Cc1occc1C(=O)Nc1cccc(-c2nc(CNC(=O)c3ccc4ccccc4n3)c(C)o2)c1,·,·,·,-8.1%,-3.2%,-21.1%
O=C(NCc1cccs1)c1ccc(-c2ccc(F)c(F)c2)c2ccoc12,·,-22.3,·,30.7%,i,-5.7%
COc1cc(/C=C(\C#N)c2nc3ccc(C)cc3[nH]2)ccc1OC(C)C,?,-68.0*,?,14.5%,4.9%,-13.3%
